L3MBTL1 block: blocks human L3MBTL1; Q9Y468; AlphaScreen L3MBTL1–H3K9me1 peptide binding; Potency, µM (top dose mostly 57.1 µM), most hits filed as inhibitors; 0.66% of 230,000 active; AID 485360; note: nearly all actives have a fitted effect of over 60% in size
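L3MBTL1 50 nM + b-AHA-H3(1-15)K9me1 75 nM, 30 min RT; compound added, 30 min RT; streptavidin donor/Ni-chelate acceptor beads 10 ug/mL each final, 30 min RT dark; AlphaScreen read.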
G9a block: inhibitors of human histone lysine methyltransferase G9a; G9a H3K9 monomethylation, AlphaScreen, 2 h; Potency, µM (titrated, usually from 102 µM), most hits filed as inhibitors; 8.8% of 350,000 active; AID 504332; note: nearly all actives have a fitted effect of over 75% in size
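Compounds were preincubated with 20 nM G9a for 15 min, after which biotinylated H3K9 peptide (500 nM) and SAM (20 uM) started a 2 h room-temperature reaction. Monomethylated product was quantified by antibody-based AlphaScreen chemiluminescence.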
JMJD2A Tudor: JMJD2A Tudor domain (human) inhibition. O75164. AlphaScreen JMJD2A-Tudor / H3K4me3 peptide binding. Potency, µM (top dose mostly 114 µM), most hits filed as inhibitors. 4.4% of 390,000 active. AID 504339; note: nearly all actives have a fitted effect of over 50% in size
Sfp PPTase inh: Sfp phosphopantetheinyl transferase inhibition. Biochemical Sfp PPTase activity, qHTS. Potency, µM, hits mostly inhibitors. Q9F4F7. 3.5% of 310,000 active;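 note: the enzyme is Sfp with the accession as filed and its product quenches rhodamine fluorescence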
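After 15 min at room temperature with compound, 15 nM Sfp received 5 uM rhodamine-CoA plus 12.5 uM BHQ-2-ybbR (50 mM Hepes pH 7.6, 10 mM MgCl2). Rate came from the fluorescence difference over 30 min, ex 525/em 598 nm.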
BAZ2B inh: blocks human BAZ2B | 4.4% of 360,000 active | AlphaScreen BAZ2B-H3K14Ac peptide displacement | Q9UIF8 | Potency, µM (highest dose often 114 µM), most hits filed as inhibitors | AID 504333; note: nearly all actives have a fitted effect of over 60% in size
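BAZ2B 50 nM plus b-H3(5-23)K14Ac 50 nM, PBS pH 7.4/0.01% Tween-20, 30 min RT; compound added (max 110 uM), 30 min RT; streptavidin donor/Ni-chelate acceptor beads 10 ug/mL final, 20 min dark; AlphaScreen read.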
HP1b binding inh: inhibitors of HP1-beta chromodomain binding to methylated histone tails. AID 540317. AlphaScreen HP1-beta / biotin-H3K9me3 peptide binding. Potency, µM (top dose mostly 114 µM), actives largely listed as inhibitors. 0.56% of 390,000 active. P83916; note: nearly all actives have a fitted effect of over 70% in size
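HP1-beta protein (50 nM final) preincubated 30 min at room temperature with biotinylated H3(1-18)K9me3 peptide (50 nM) in PBS pH 7.4, 0.01% Tween-20, then compound added for 30 min. AlphaScreen streptavidin donor/nickel chelate acceptor beads (10 ug/mL final), 30 min dark, luminescence read.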
A number is an active result; – = inactive; ? = inconclusive; · = not tested or not shown; ! = not active in a repeat; [ ] = another dose, or the depositor's remark. An excerpt weighted towards active compounds, which were near 12% of everything screened. Calls come from the whole dose curve; as a rule, active = well fitted curve in the direction sought with a large enough effect; inconclusive = small, poorly fitted or top-dose-only effect, or another doubt; inactive = no such curve, though single readings can be large; an effect the other way counts as inactive or inconclusive.

SMILES | L3MBTL1 block | G9a block | JMJD2A Tudor | Sfp PPTase inh | BAZ2B inh | HP1b binding inh
O=S(=O)(c1cccs1)N1CN(C2CCCC2)c2nc3ccccc3nc21 | – | ? | – | – | ? | –
CCOc1ccc(NC(=O)CC2C(=O)N(c3cccc(C)c3)C(=O)N2Cc2cccnc2)cc1 (configuration not stated) | · | – | – | · | – | –
Cc1ccc(NC(=O)c2sccc2SCc2cccc(C(F)(F)F)c2)cc1 | – | 25µM | – | – | – | –
O=C(CC1C(=O)N(c2ccc(F)cc2)C(=O)N1Cc1cccnc1)Nc1ccc(F)cc1 (configuration not stated) | · | – | – | · | – | –
CSc1ccc(/C=N/n2c(C)nnc2C)cc1 | – | ? | – | – | – | –
COc1ccc(NS(=O)(=O)c2cc(NC(=O)c3ccccn3)ccc2OC)cc1Br | – | · | – | · | · | –
CCSc1nnc2c(n1)OC(CC)N(C(C)=O)c1ccccc1-2 (configuration not stated) | · | ? | – | · | – | –
O=C(Oc1ccc(C(=S)N2CCOCC2)cc1)c1ccccc1[N+](=O)[O-] | – | · | – | – | – | –
O=Cc1ccc2noc(-c3ccc(Cl)cc3)c2c1 | · | 22µM | – | – | – | –
COCCNC(=O)c1c(NC(=O)Cc2coc3cc(C)ccc23)sc2c1CCCC2 | · | – | – | · | – | –
CCOC(=O)c1noc2ncnc(Nc3cccc(C(F)(F)F)c3)c12 | · | – | – | · | – | –
Cn1cncc1C#Cc1ccc2cc(CCCO)oc(=O)c2c1 | – | –[0.501 µM] | – | · | – | –
CCc1nc(Nc2ccccc2)c2nnn(Cc3ccccc3)c2n1 | · | – | – | 35µM | – | –
O=C(CSc1nc2ccccc2c(=O)n1Cc1ccco1)NCc1ccco1 | ? | ? | 56.2µM | ? | ? | –
COc1cccc(-c2nn(-c3ccccc3)cc2C(=O)NCC(=O)O)c1 | – | 50.1µM | – | – | – | –
CCn1c2ccccc2c2cc(/C=N/n3cn[nH]c3=S)ccc21 | – | –[0.501 µM] | 18µM | – | ? | –
COc1ccc(N(C(=O)c2ccco2)C(C(=O)NC2CCCC2)c2cccs2)cc1OC (configuration not stated) | – | ? | – | 40µM | – | –
O=C(O)Cc1c[nH]c2ccc(O)cc12 | · | 23.8µM! | – | · | · | –
Cc1nn(C)c2c1c(-c1ccccc1)cc(=O)n2Cc1ccc(F)cc1 | · | – | – | · | – | –
Cc1ccc(C)c(NC(=O)CCN2CCc3ccccc3C2)c1 | – | 50µM | – | – | – | –
CC(C)Cc1cc(C(=O)N(C)C2CCCN(Cc3ccccc3F)C2)n(C)n1 (configuration not stated) | · | 89µM | – | – | – | –
CCN(C(=O)CSc1ncc(S(=O)(=O)c2ccc(C)c(Cl)c2)c(=O)[nH]1)c1cccc(C)c1 | · | – | – | · | – | –
CN=C(c1ccc(C)cc1)n1c(=S)nc(-c2ccc(C)cc2)n(C)c1=S | – | 40µM | –[11.4 µM] | – | – | ?
Cc1ccc(C(=O)O)cc1NC(=O)C1=CSCCO1 | · | 50µM | – | – | – | –
CC1CCN(S(=O)(=O)N2CCCC(C(=O)NCc3ccc(F)cc3)C2)CC1 (configuration not stated) | · | – | 11µM | – | – | –
SMILES | L3MBTL1 block | G9a block | JMJD2A Tudor | Sfp PPTase inh | BAZ2B inh | HP1b binding inh
O=C1CSC(c2ccncc2)N1Cc1ccco1 (configuration not stated) | – | – | – | 56µM | – | –
C[C@@]12C(=O)OC(=O)[C@]1(C)[C@H]1CC[C@@H]2O1 | · | –[21.5 µM] | · | – | · | ·
CCCCN(CC)S(=O)(=O)c1ccc(C(=O)N(CCCN(C)C)c2nc3cc(C)cc(C)c3s2)cc1 | – | 45µM | ? | 50µM | ? | –
Cc1ccc(SCc2nc(-c3ccc(C(=O)Nc4cc(C)ccc4C)cc3)oc2C)cc1 | · | – | – | · | – | –
COC(=O)CSc1nc(-c2ccc(C)cc2)c2c(c1C#N)CCCC2 | · | –[2.33 µM] | – | ? | – | –
CCc1cccc(NCc2ccccc2-c2nnc(-c3ccccc3Cl)o2)c1 | · | – | – | · | – | –
Cc1cc2c(cc1S(=O)(=O)NCc1ccc(F)cc1)OCCN2C | · | ? | – | · | – | –
CC1CC(OCC(O)C[N+]2(C)CCOCC2)CC(C)(C)C1 (configuration not stated) | · | 40µM | – | – | – | ?
COc1ccc2c(c1)[N+](C)(C)C(C)(C)C=C2C | · | ? | 18µM | – | – | ?
CN(C)S(=O)(=O)c1ccc(C(=O)Nc2ccccc2SCCC#N)cc1 | · | 5µM | – | 14µM | · | –
COc1ccc(N(Cc2nnc3n2CCCCC3)C(=O)Nc2cccc(C)c2)cc1Cl | · | – | – | · | – | –
CNS(=O)(=O)c1cccc(C(=O)OCC(=O)c2ccc(S(=O)(=O)N3CCCCC3)cc2)c1 | – | 28.2µM | – | · | – | –
CC1CCN(C(=O)C(C)NCc2ccc(F)cc2)CC1 (configuration not stated) | – | 7.1µM | 10µM | – | 50µM | –
COc1ccc(S(=O)(=O)NCCc2sc(-c3cccnc3)nc2C)cc1 | · | – | – | · | – | –
Cc1ccc(NC(=O)C(=O)NCCCN2CCOCC2)cc1C | · | – | – | · | – | –
O=S(=O)(c1ccccc1)c1nc(Nc2ccccc2N2CCOCC2)sc1Cl | – | 25µM | 32µM | – | – | ?
COc1cccc(-n2c(CCn3nc(C)c([N+](=O)[O-])c3C)n[nH]c2=S)c1 | – | 25µM | 11µM | – | – | ?
COc1ccc(-c2c(=O)n(OCc3ccccc3[N+](=O)[O-])c3ccccc3[n+]2[O-])c(OC)c1 | – | 44.7µM | – | – | – | –
CSc1ccccc1NC(=O)CN(C)CC(=O)Nc1ccc(N2CCOCC2)cc1 | · | – | – | – | – | –
COc1cc2cc(CNc3ccccc3)c(=O)n(CC(=O)Nc3cc(C)cc(C)c3)c2cc1OC | · | – | – | · | – | –
O=C(Nc1cccc(-c2nc3ccccc3c(=O)o2)c1)c1ccccc1 | · | – | 25.1µM | – | – | ?
O=C(N/N=C/c1cc(Br)ccc1OC(=O)c1ccc(Br)cc1)c1ccncc1 | · | – | 89.1µM | – | 50.1µM | ?
CN(C)c1ncc(C(=O)NCc2ccccc2Cl)cn1 | · | –[12.7 µM] | – | · | – | –
Cc1ccc2c(c1)c(=O)c1c3n2CCN(C(=O)CCl)C3CC1 (configuration not stated) | · | 11µM | ? | 79µM | 40µM | –
Cc1cccc(C)c1-n1ncc(C(=O)Nc2ccc3c(c2)OCCO3)c1C1CCN(C(=O)OC(C)(C)C)CC1 | · | – | ? | · | – | –
SMILES | L3MBTL1 block | G9a block | JMJD2A Tudor | Sfp PPTase inh | BAZ2B inh | HP1b binding inh
C=CCc1cc(OC)ccc1OCCOCCN1CCc2ccccc2C1 | – | 11µM | 0.89µM | 35µM | 56µM | ?
COc1cc(Nc2nc3ccccc3c3nnc(C)n23)cc(OC)c1 | · | – | – | · | – | –
O=C(COC(=O)c1ccc(Cl)nc1)Nc1ccc(N2CCOCC2)cc1 | – | 56µM | – | · | – | –
O=C(OCC(=O)N1CCCc2ccccc21)c1ccc(S(=O)(=O)C(F)F)cc1 | – | 50.1µM | – | · | – | –
Cc1cc(C)c2c(N)c(C(=O)NNC(=O)c3ccccc3)sc2n1 | – | 44.7µM | – | – | – | –
Cc1ccc(-c2nc3ccccc3o2)cc1NC(=S)NC(=O)c1cc2ccccc2o1 | – | 50.1µM | – | ? | – | –
Cn1c(SCC(=O)Nc2nncs2)nnc1C1CC1 | · | · | 56µM | – | 50µM | –
CCOc1ccc(NC(=S)NNC(=O)c2ccc(Br)cc2)cc1 | – | 35.5µM | ? | – | – | –
CC1=CC(C)(C)Nc2ccc(OC(=O)c3ccco3)cc21 | – | ? | ? | – | 50.1µM | –
